The values below come from PubChem BioAssay.

Activity calls are given as the source filed them.

In one assay the target is Albumin (Bos taurus) (UniProt P02769). Nature of the assay: compounds binding labelled BSA control protein – biochemical, small-molecule microarray, Alexa647 label, 635/667 nm fluorescence, artefact control for SMM control protein annotation, profiling panel (AID 1118).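 Also: score merges 667 nm emission intensity and signal-to-noise per printed compound spot.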 The conditions noted are these: BSA-A647 binding, fluorescence 635 nm, higher = more signal.
Chain of Albumin (Bos taurus) (P02769 whole entry, looked up): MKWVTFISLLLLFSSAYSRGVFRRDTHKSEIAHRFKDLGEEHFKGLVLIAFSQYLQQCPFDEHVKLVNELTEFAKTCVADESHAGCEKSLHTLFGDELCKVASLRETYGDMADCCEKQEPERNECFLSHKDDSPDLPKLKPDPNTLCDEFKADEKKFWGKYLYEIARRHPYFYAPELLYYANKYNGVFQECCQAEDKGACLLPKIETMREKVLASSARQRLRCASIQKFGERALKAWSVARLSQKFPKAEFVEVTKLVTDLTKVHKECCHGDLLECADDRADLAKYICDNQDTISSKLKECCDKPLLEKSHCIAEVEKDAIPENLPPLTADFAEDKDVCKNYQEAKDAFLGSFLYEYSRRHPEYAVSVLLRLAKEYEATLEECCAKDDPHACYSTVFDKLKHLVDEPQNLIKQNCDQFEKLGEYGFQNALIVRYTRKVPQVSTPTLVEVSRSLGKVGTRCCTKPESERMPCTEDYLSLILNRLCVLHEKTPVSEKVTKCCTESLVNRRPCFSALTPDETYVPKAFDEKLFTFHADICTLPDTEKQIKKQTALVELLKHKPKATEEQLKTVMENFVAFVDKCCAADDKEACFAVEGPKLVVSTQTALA
Assay [1] can be described thus: probe aXIP binding to arrayed compounds – biochemical, NeuroSMM set, 635/667 nm fluorescence, primary screen (AID 1119).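 Also: probe is the protein aXip251-270 applied at 1 µg/mL to compound-printed slides; binding of probe to printed compounds measured as 667 nm fluorescence plus signal to noise.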 To be noted: small-molecule microarray, higher = more signal, called active from +8 up or from −8 down.
The nature of assay [2]: probe aNOTCH3 binding on compound microarray – biochemical, small-molecule microarray, 635/667 nm fluorescence, primary screen (AID 1120).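 Also: probe is a biotin-tagged antibody raised against NOTCH3 rather than NOTCH3 protein; score merges spot fluorescence near 667 nm with spot signal to noise.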 To be noted: higher = more signal.
Assay [3] in a line: probe aNOTCH2 binding on compound microarray – biochemical, small-molecule microarray, 635/667 nm fluorescence, primary screen (AID 1121).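 Also: score merges feature fluorescence read at 667 nm with its signal to noise.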 To be noted: higher = more signal.
The target in assay [4] is Carbonic anhydrase 2 (Homo sapiens) (UniProt P00918). Description: compounds binding carbonic anhydrase 2 – biochemical, small-molecule microarray, Alexa647-labelled CAII, profiling panel (AID 1122). To be noted: CAII-A647 binding fluorescence, higher = more signal.
Assay [5] in a line: COS7 lysate on small-molecule microarray, probe aHis, 635 nm (AID 1123).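 Also: z-score combines 667nm fluorescence intensity with signal-to-noise per printed compound spot.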 The conditions noted are these: COS7 cell lysate, fluorescence, higher = more signal.
The nature of assay [6]: probe aLAP1 signal on lysate-treated microarray – cell lysate, small-molecule microarray, COS7 lysate, primary screen (AID 1124).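 Also: lysate comes from COS7 cells expressing LAP1 and is applied at 0.3 µg/mL; score merges spot fluorescence near 667 nm with signal-to-noise over triplicate slides.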 The conditions noted are these: probe aLAP1, fluorescence, higher = more signal.
Another assay has as its system Sam68 (KHDRBS1). Description: compounds binding KHDRBS1 protein – biochemical, small-molecule microarray, 635 nm fluorescence, primary screen (AID 1125).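 Also: score merges 667 nm channel intensity with signal to noise over triplicate slides.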 The conditions noted are these: higher = more signal.
Assay [7] concerns Chordin-like protein 2 (CHRDL2). Nature of the assay: compounds binding chordin-like 2 – biochemical, small-molecule microarray, 635 nm fluorescence, primary screen (AID 1126).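 Also: printed compound slides probed with Chrdl2 protein at 4 µg/mL for 1 h at 4 C; score merges 667 nm emission intensity with signal to noise over three replicate slides.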 To be noted: fluorescence 635 nm, higher = more signal.
Assay [8] has as its target Concanavalin-A (Canavalia ensiformis) (UniProt P02866). Nature of the assay: compounds binding concanavalin A lectin – biochemical, small-molecule microarray, Alexa647 label, 635 nm, artefact control for SMM control protein annotation, primary screen (AID 1127).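 Also: z combines 667 nm emission intensity with signal-to-noise across three replicate slides.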 To be noted: ConA-A647 binding fluorescence, higher = more signal.
Assay [9] can be described thus: compounds binding Alexa647 anti-His antibody – biochemical, small-molecule microarray, 635 nm fluorescence, artefact control for SMM control protein annotation, primary screen (AID 1128).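 Also: score merges feature fluorescence with signal-to-noise for each printed compound spot.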 To be noted: higher = more signal.
The test system of assay [10] is Human papillomavirus type 1a E7 protein (residues 1-88). Nature of the assay: HPV1a E7 small-molecule binders, primary screen, biochemical, small-molecule microarray, residues 1-88, 635 nm (AID 1129). To be noted: small-molecule microarray binding, fluorescence 635 nm; higher = more signal.
Assay [11] addresses Focal adhesion kinase 1 (Homo sapiens) (UniProt Q05397). Description: PTK2 protein binding on printed compound slides – biochemical, small-molecule microarray, 635/667 nm fluorescence, BSA, DTT, primary screen (AID 1130).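 Also: composite of spot emission at 667 nm and signal to noise over triplicate slides.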 The conditions noted are these: 635 nm fluorescence, higher = more signal.
Assay [12] has as its system Fibrinogen (Alexa647-labelled). Nature of the assay: Alexa647-fibrinogen binding to printed small molecules – biochemical, small-molecule microarray, 635/667 nm fluorescence, artefact control for SMM control-protein annotation, profiling panel (AID 1131).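 Also: z-score merges 667 nm fluorescence with per-spot signal-to-noise over triplicate slides.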 To be noted: fibrinogen-A647 binding fluorescence, higher = more signal.
Assay [13] addresses Follistatin (Homo sapiens) (UniProt P19883). Nature of the assay: FST protein binding to printed compounds – biochemical, small-molecule microarray, 635/667 nm fluorescence, primary screen (AID 1132). To be noted: 635 nm fluorescence, higher = more signal.
Assay [14] deals with Fibroblast growth factor 2 (Homo sapiens) (UniProt P09038). Nature of the assay: basic fibroblast growth factor binding to printed compounds – biochemical, small-molecule microarray, 635/667 nm fluorescence, primary screen (AID 1133). The conditions noted are these: FGF2, fluorescence 635/667, higher = more signal.
Chain of Fibroblast growth factor 2 (Homo sapiens) (P09038 whole entry, looked up): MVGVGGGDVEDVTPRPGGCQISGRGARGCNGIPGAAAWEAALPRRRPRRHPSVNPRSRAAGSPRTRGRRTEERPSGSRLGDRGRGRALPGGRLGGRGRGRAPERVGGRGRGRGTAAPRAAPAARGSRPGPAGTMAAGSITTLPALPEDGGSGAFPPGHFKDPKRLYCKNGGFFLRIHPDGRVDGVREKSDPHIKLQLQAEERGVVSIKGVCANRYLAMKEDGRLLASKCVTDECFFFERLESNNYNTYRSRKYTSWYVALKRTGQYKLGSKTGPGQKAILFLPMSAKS
A short description of assay [15]: JC-1 mitochondrial potential readout, lung cancer cells – cell-based, A549, JC-1 fluorescence, basal, 24 h, 100 nL, profiling panel (AID 1138).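 Also: A549 lung adenocarcinoma cells under basal conditions with no added stimulus; test concentration not given here.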 To be noted: higher = more signal.
The next assay has as its system Lefty1. Description: Lefty1 protein binding to printed compounds – biochemical, small-molecule microarray, 635/667 nm fluorescence, primary screen (AID 1139). The conditions noted are these: fluorescence 635/667, higher = more signal.
For assay [16], the system named is wheat germ agglutinin (Triticum aestivum), Alexa647-labelled. Nature of the assay: Alexa647-WGA lectin binding to printed small molecules – biochemical, small-molecule microarray, 635/667 nm fluorescence, artefact control for SMM control-protein annotation, profiling panel (AID 1140).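 Also: score merges 667 nm feature emission with signal to noise over triplicate slides.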 The conditions noted are these: WGA-A647 binding, 635 nm fluorescence, higher = more signal.

Assay [17] addresses Luciferin 4-monooxygenase (Photinus pyralis) (UniProt P08659). Nature of the assay: inhibition of purified Photinus pyralis luciferase – biochemical, luminescence, purified enzyme, 2006 set, primary screen (AID 1141).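 Also: cell-free assay with purified firefly luciferase at 100 ng per well in PBS; test concentration not given here.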 The conditions noted are these: purified firefly luciferase, SteadyGlo luminescence, 30 min; higher = more signal, called active from +8 up or from −8 down.

Chain of Concanavalin-A (Canavalia ensiformis) (P02866 whole entry, looked up): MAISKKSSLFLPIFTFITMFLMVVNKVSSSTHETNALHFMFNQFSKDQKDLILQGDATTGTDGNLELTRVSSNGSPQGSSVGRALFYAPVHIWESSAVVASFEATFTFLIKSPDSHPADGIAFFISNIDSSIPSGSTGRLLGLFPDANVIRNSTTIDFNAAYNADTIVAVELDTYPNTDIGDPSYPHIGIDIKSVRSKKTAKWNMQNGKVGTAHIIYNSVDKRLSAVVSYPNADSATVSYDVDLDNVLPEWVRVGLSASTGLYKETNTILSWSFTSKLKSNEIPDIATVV
Chain of Luciferin 4-monooxygenase (Photinus pyralis) (P08659 whole entry, looked up): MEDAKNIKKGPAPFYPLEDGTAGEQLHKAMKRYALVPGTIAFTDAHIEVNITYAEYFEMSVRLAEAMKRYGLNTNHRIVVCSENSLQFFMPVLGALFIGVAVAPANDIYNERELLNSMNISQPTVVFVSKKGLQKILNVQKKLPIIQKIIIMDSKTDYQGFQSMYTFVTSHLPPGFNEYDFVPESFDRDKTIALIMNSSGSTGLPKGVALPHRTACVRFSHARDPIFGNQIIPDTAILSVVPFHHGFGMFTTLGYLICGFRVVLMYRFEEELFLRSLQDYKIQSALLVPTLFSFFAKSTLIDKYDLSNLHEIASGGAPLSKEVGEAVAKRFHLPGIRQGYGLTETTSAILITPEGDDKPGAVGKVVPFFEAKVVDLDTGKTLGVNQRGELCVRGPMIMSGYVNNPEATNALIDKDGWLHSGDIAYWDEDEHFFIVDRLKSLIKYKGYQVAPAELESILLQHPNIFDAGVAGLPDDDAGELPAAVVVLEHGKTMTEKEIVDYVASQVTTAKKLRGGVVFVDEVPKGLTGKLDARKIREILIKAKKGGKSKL
Chain of Follistatin (Homo sapiens) (P19883 whole entry, looked up): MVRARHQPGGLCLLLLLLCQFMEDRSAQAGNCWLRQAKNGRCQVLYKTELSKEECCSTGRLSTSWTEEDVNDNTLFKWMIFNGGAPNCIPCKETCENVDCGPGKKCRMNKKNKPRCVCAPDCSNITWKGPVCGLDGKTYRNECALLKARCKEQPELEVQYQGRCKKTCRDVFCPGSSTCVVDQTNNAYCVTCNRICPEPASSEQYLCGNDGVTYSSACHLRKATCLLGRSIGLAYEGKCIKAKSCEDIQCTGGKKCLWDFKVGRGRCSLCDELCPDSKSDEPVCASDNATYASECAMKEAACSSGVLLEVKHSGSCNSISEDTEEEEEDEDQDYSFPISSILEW
Chain of Focal adhesion kinase 1 (Homo sapiens) (Q05397 whole entry, looked up): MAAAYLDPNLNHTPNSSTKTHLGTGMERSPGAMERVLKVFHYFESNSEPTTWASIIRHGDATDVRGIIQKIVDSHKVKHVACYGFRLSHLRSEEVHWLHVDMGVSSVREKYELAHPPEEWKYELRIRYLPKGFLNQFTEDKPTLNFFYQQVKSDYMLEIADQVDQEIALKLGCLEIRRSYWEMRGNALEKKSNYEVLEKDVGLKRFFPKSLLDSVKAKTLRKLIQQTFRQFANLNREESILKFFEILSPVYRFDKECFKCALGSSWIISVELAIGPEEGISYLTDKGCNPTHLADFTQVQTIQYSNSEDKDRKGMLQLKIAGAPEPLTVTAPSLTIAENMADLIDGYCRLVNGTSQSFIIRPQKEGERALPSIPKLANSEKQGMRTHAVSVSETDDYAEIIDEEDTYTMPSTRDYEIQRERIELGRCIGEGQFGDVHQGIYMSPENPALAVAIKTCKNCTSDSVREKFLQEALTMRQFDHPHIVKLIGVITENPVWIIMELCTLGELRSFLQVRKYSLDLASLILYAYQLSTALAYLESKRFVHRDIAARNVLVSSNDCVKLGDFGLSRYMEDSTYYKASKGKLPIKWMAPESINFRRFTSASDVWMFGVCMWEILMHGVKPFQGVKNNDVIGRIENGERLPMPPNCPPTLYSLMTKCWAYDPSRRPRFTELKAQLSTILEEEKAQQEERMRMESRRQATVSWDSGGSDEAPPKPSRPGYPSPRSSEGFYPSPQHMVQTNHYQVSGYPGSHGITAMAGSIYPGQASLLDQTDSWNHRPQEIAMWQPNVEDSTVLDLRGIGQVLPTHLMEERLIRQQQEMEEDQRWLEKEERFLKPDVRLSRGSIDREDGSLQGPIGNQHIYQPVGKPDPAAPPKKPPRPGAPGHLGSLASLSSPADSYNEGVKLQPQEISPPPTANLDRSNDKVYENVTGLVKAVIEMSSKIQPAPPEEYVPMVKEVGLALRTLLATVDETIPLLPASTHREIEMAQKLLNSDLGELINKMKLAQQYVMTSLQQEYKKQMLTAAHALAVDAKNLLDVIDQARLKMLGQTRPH

In the case of `CC(C)(C)N1C(=O)[C@H]2[C@H]3[C@H](O)[C@H](O)CC(=NNC(=O)OCc4ccccc4)[C@H]3CC[C@H]2C1=O`, the composite z-score in the assay with Albumin (Bos taurus) was -0.316; in [2], -0.0071; in [3], -0.075; in assay [4], 0.158; in assay [5] it was 0.447; in [6], -0.0026. The composite z-score with Sam68 (KHDRBS1) is 1.1; in assay [7], 0.303; in assay [8] it was 0.275; in assay [9] it was 0.758; in assay [10] it was 0.848; in assay [11] it was 0.0507. For the same molecule, the composite z-score in [12] was 1.03; in [13], 0.963; in [14], 0.491; with Lefty1, 1.43; in assay [16], 0.525. For the same molecule, the composite Z-score in assay [1] is 0.175 (inactive). Moreover, the z-score in assay [15] is -1.08; in assay [17], 0.944 (inactive).

As for `CC(CCN1CCc2nc(-c3ccccc3)c(-c3ccccc3)cc2C1)=NO[C@H](C)c1cn([C@H](CO)Cc2ccccc2)nn1`, the composite z-score is 0.901 with Albumin (Bos taurus); -0.155 in [2]; -0.161 in assay [3]; 0.367 in assay [4]; 0.585 in [5]; 0.0245 in assay [6]. The composite z-score in the assay with Sam68 (KHDRBS1) is -0.29; in assay [7], 0.26; in assay [8], 0.158; in [9] it was 0.955; in assay [10], 0.137; in assay [11], 0.0132. The composite z-score in [12] turned out to be 0.689; in assay [13] it was 0.677; in assay [14], 0.882; in the assay on Lefty1 it was 0.313; in [16] it was 0.158. Also, the composite Z-score in [1] is -0.248 (inactive). The results for the z-score in assay [15] and in [17] were 2.22 and -0.595 (inactive), respectively.

As for `CO[C@H]1COC(=O)CC=C[C@H](C)[C@H](OC)COC(=O)[C@@H](C)NC(=O)CC=C[C@@H]1C`, the composite z-score in the assay with Albumin (Bos taurus) is -0.487; in [2] it was -0.0319; in assay [3], -0.164; in assay [4], -0.54; in [5], 1.95; in assay [6], -0.0788. Also, the composite z-score in the assay on Sam68 (KHDRBS1) was -0.445; in assay [7], 1.49; in [8] it was -0.898; in assay [9], 0.491; in [10], -1.08; in assay [11], 0.764. Besides, the composite z-score in [12] is -2.18; in [13], 1.23; in [14] it was 1.47; in the assay on Lefty1, 1.52; in assay [16], -0.206. The composite Z-score in [1] is -0.347 (inactive). In addition, the figures for the z-score in assay [15] and in [17] were -0.838 and 1.14 (inactive), respectively.

As to `O=C1[C@H]2[C@H]3[C@H](O)[C@H](O)CC(=NOC[C@@H](O)COCc4ccco4)[C@@H]3CC[C@H]2C(=O)N1Cc1ccc2c(c1)OCO2`, the composite z-score with Albumin (Bos taurus) is 0.29; in [2] it was -0.127; in [3], -0.148; in assay [4], -0.307; in assay [5], -0.0845; in assay [6] it was 0.123. For the same molecule, the composite z-score in the assay with Sam68 (KHDRBS1) was 0.275; in assay [7], 1.54; in assay [8], -0.19; in assay [9] it was -0.133; in assay [10] it was -0.499; in assay [11], -0.347. Further, the composite z-score in [12] is -0.952; in [13], 1.35; in assay [14], 1.56; in the assay on Lefty1 it was 0.793; in assay [16] it was -0.63. Further, the composite Z-score in assay [1] was 0.564 (inactive). For the same molecule, the z-score in assay [15] is 0.96; in assay [17], -0.0365 (inactive).

`CC(CCC(=O)OC[C@H]1O[C@H](C#Cc2ccccc2)C=C[C@@H]1Oc1ccc(C)cc1)=NO[C@@H](C)c1cc(-c2c(C)cc(C)cc2C)no1`: the composite z-score with Albumin (Bos taurus) was 0.363; in assay [2] it was -0.272; in [3], -0.14; in assay [4] it was -0.0955; in assay [5] it was 0.0007; in assay [6], 0.173. For the same molecule, the composite z-score in the assay with Sam68 (KHDRBS1) was -0.42; in assay [7] it was -0.872; in [8], -0.214; in [9] it was 0.888; in [10], -1.49; in assay [11] it was -0.0556. The composite z-score was 0.709 in [12]; -0.921 in [13]; -0.977 in assay [14]; -0.589 with Lefty1; 0.848 in assay [16]. Further, the composite Z-score in assay [1] was -0.61 (inactive). In addition, the z-score in [15] was -0.00541; in assay [17] it was 0.0957 (inactive).

In the case of `CON(C)C(=O)c1nnc2c(n1)[nH]c1ccccc12`, the composite z-score with Albumin (Bos taurus) was 0.795; in [2], -0.0765; in assay [3], -0.167; in assay [4], 0.464; in assay [5], 0.128; in assay [6] it was 1.02. Also, the composite z-score with Sam68 (KHDRBS1) stood at 0.129; in [7], 0.493; in assay [8], 0.293; in assay [9], 0.459; in assay [10], 0.607; in assay [11], 0.137. Moreover, the composite z-score was determined as 0.471 in assay [12]; 0.545 in assay [13]; 0.635 in assay [14]; 0.596 with Lefty1; 0.816 in assay [16]. For the same molecule, in assay [1], the composite Z-score is 0.0617 (inactive). For the same molecule, the z-score in [15] was -0.448; in assay [17] it was -2.33 (inactive).
